# Screening data (PubChem BioAssay)
# Rows were chosen to be rich in hits. Some 7.5% of all compounds tested hit in one or more screens of this group.
# TSHR antag: blocks TSH signaling through the human TSH receptor | P16473 | TSHR-expressing cells, TSH-stimulated cAMP HTRF, 2 h; stronger effect = lower value | activity change, negative = inhibition, % at 11.5 µM | 330,000 compounds, 0.2% hits | AID 504810;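 active means activity change below a set negative limit, meaning inhibition stronger than a set level, cut at about -70% in these data; inconclusive means activity change between two set negative limits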
#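 TSHR-expressing cells, 200/well, pre-treated with compound, then stimulated with EC80 TSH (4nM final) for 2 hours at 37 deg C. cAMP measured by competitive HTRF: anti-cAMP cryptate antibody in lysis buffer plus cAMP-d2, read after 30 minutes at room temperature.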
# RORg inh: blocks mouse ROR gamma transcriptional activity; 310,000 compounds, 5.4% hits; Drosophila S2 Gal4-RORgamma UAS-luciferase reporter, 20 h; P51450; Potency, µM (series often up to 53.6 µM), inactives show at the highest dose activity change, negative = inhibition, hits mostly inhibitors; further: potency means the concentration at half of the fitted maximal effect; nearly all actives have a fitted effect of over 60% in size
# Target sequence (P51450 whole entry, looked up, the tested form may be a part): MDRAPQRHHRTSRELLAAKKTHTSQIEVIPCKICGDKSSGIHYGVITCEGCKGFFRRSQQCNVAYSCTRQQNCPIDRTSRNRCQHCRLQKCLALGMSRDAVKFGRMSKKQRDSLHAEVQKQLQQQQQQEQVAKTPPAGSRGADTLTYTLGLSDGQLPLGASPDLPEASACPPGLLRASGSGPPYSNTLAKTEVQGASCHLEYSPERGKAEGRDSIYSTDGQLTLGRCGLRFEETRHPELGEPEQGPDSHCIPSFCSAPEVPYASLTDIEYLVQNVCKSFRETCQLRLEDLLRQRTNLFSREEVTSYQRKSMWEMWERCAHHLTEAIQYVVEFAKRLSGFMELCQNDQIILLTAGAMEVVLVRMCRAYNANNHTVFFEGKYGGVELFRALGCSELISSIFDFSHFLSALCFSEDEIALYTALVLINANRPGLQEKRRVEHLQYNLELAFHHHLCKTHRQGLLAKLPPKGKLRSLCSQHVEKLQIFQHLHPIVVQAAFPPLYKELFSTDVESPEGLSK
#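 In this cell-based reporter format, copper sulfate (700 uM final) drives Gal4–ROR gamma fusion expression from a metallothionein promoter in Drosophila Schneider cells; compounds preincubated 1 hr, reporter read after 20 hr at ambient temperature.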
# B2AR arrestin: agonists driving beta-arrestin recruitment to human beta2-adrenergic receptor; P07550; beta-arrestin recruitment to beta2AR, cell-based reporter; Potency, µM (doses to about 46.1 µM), for the others: top-dose activation, hits mostly activators; 330,000 compounds, 0.02% hits;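 further: potency means the concentration at half of the fitted maximal effect; 0% = DMSO controls and full agonism = EC100 isoproterenol or metaproterenol; nearly all actives have a fitted effect of over 65% in size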
# ELG1 repair inh: ELG1-dependent DNA repair inhibition; HEK293T ELG1-luciferase reporter, luminescence, 16 h; DNA damage induced by 5-fluorouridine; Potency, µM (doses to about 46.1 µM), inactives show top-dose activity change, negative = inhibition, hits mostly inhibitors; 330,000 compounds, 2.3% hits; AID 504467; further: potency means the concentration at half of the fitted maximal effect; nearly all actives have a fitted effect of over 55% in size
#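 DMSO vehicle served as the neutral condition. Each well held 2,000 cells given 5-fluorouridine plus compound; after 16 hr at 37 °C/5% CO2, ONE-Glo was added and luciferase measured 30 min later.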
# VP16 counter: inhibits Gal4-VP16 luciferase reporter, ROR gamma counter-screen. Potency, µM (doses to about 53.6 µM), for the others: top-dose activity, negative = inhibition, hits mostly inhibitors. 310,000 compounds, 3.5% hits. AID 2546. Drosophila S2 Gal4-VP16 UAS-luciferase, luminescence, 20 h;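 further: Gal4-VP16 expression switched on by copper sulfate through the metallothionein promoter; potency means the concentration at half of the fitted maximal effect; nearly all actives have a fitted effect of over 50% in size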
# Numbers without * were called inactive; ? = inconclusive; . = no result given; [ ] = another dose, or the depositor's remark. Unless noted, the call rests on the fitted dose curve; in most records, active means well fitted curve in the direction sought with a large enough effect; inconclusive means small, poorly fitted or top-dose-only effect, or another doubt; inactive means no such curve, though single readings can be large; an effect the other way counts as inactive or inconclusive. Unless noted, on the % scale 0 is the no-effect control and ±100 the full control effect.
SMILES,TSHR antag,RORg inh,B2AR arrestin,ELG1 repair inh,VP16 counter
CC1(C)CC(N=C=O)CC(C)(CN=C=O)C1 (centres undefined),.,1%,.,.,1%
CN(c1ccccc1)S(=O)(=O)c1cccc(NC(=O)c2cccc(C#N)c2)c1,-30,.,0%,?,.
CCCCn1c(N)c(N(CCC(C)C)C(=O)CC2CCCC2)c(=O)[nH]c1=O,3,.,-1%,1%,.
Oc1ccc(/C=N/Nc2nc(N3CCCCCC3)nc(N3CCCCCC3)n2)c(O)c1,3,16µM*,0%,?,?
COc1ccc(-c2nc3ccccn3c2Cl)cc1,-6,16µM*,0%,?,?
Cc1nc(NCc2ccccc2)c2nc(-c3ccccc3)n(CC(C)(C)CN(C)C)c2n1,.,14µM*,.,.,-13%
O=C(CSC1=NS(=O)(=O)c2ccccc21)Nc1ccccc1,16,?,0%,3%,20µM*
O=C(CNC(=O)c1cccc(F)c1)N/N=C/c1cc(Br)ccc1OC(=O)/C=C/c1ccco1,-7,3.5µM*,0%,4%,7.9µM*
Cc1ccc2c(C)c(C(=O)N(C)C(C)c3ccon3)oc2c1C (centres undefined),21,2%,0%,?,3%
O=c1cnc2cnc(Nc3ccccc3)nc2n1C[C@H]1CCCO1,.,-37%,.,.,?
C/C(=N\Nc1ccccc1Cl)c1ccc(-n2ccnc2)cc1,-2,8.9µM*,0%,-5%,28%
CCn1c(=O)c(CCC(=O)N2CCN(c3ccccn3)CC2)c(C)c2c(C)nn(-c3cccc(C)c3)c21,16,14%,0%,6.5µM*,0%
CC(C(=O)Nc1ccc(Cl)cc1)N1C(=O)NC2(CCCC2)C1=O (centres undefined),-7,9%,0%,-11%,4%
COc1ccc(OCC2CN3C(CCC(C)C3c3ccc(Br)cc3)C(=O)O2)cc1 (centres undefined),.,5%[10 µM],.,.,-1%[10 µM]
C[C@@H]1/C=C\CC(=O)OC[C@H](C)C(=O)N2CCC[C@@H]2C(=O)OC1,.,-25%[10 µM],.,.,10%[10 µM]
CCn1c(=NC(=O)CCS(=O)(=O)c2ccccc2)sc2cccc(OC)c21,-24,-11%,0%,?,16µM*
CC12CCC=CC1C(c1ccc(/C=C/c3ccccc3)cc1F)N(Cc1ccccc1)C2=O (centres undefined),.,12%,.,.,-9%
Cc1nnc(N/N=C/c2ccccc2F)n1N,1,-36%,-1%,-5%,?
O=[N+]([O-])c1cc([N+](=O)[O-])c2cc3ccccc3nc2c1,-17,3.2µM*,?,-5%,2.8µM*
Cc1ccccc1-n1c(SCC(=O)c2c(N)n(C)c(=O)n(C)c2=O)nnc1-c1cccnc1,3,3%,0%,?,1%
C#C[C@]1(OC(C)=O)CC[C@H]2[C@@H]3CCC4=CC(=O)CC[C@@H]4[C@H]3CC[C@@]21C,.,?,.,.,1%
C/C(=N\NC(=O)C1(C)NC(C)(C)Cc2ccccc21)c1ccccc1 (centres undefined),8,-8%,0%,?,-1%
Cc1cnc(NC(=O)COc2ccccc2Cl)s1,-3,7.1µM*,0%,?,7.9µM*
NC(=O)c1nsnc1-c1ccccc1O,12,22µM*,-1%,10%,11%
COC(=O)c1c(C)oc(C)c1S(=O)(=O)N1CCOCC1,6,17%,0%,?,-1%
SMILES,TSHR antag,RORg inh,B2AR arrestin,ELG1 repair inh,VP16 counter
Cc1nc(C(=O)NNC(=O)c2ccc(Cl)cc2)cs1,3,4µM*,-1%,?,?
CCNC(=S)Nc1cc(OCC)c(NC(=O)c2cccs2)cc1OCC,16,11µM*,-1%,0%,?
O=[N+]([O-])c1ccc(O)c(CSc2nnnn2-c2ccccc2)c1,-7,?,-1%,-6%,-8%
Cc1ccc(CC(=O)O/N=C(\N)Cc2ccc([N+](=O)[O-])cc2)cc1,-24,0%,-1%,6%,?
Cc1ccccc1C(=O)NCC(=O)NNC(=S)NC(=O)c1ccccc1C,-4,5.6µM*,-1%,-11%,?
C=CCn1cc(C(=O)NCc2ccco2)c(=O)c2cc(S(=O)(=O)N3CCCCCC3)ccc21,-1,?,-1%,6.5µM*,-4%
CCCc1cc(NCc2ccccn2)n2nc(C)c(-c3ccccc3)c2n1,4,0.089µM*,0%,21µM*,0.56µM*
O=C(Nc1ccc(N2CCN(C(=O)c3ccco3)CC2)c(Cl)c1)c1c(F)c(F)c(F)c(F)c1F,-45,-24%,0%,18µM*,?
CCn1c(COC(=O)CNC(=O)c2ccccc2F)nc2cc(S(=O)(=O)N(C)C)ccc21,-9,.,0%,4%,.
COC(=O)[C@H](CCSC)NC(=O)Nc1cc(OC)cc(OC)c1,1,31%,0%,5%,2%
C=CC(C1=CC(=O)C(OC)=C(OC)C1=O)c1ccccc1 (centres undefined),.,14µM*,.,.,7.1µM*
c1ccc(C2=NNC(=NC3CC3)SC2)cc1,21,14µM*,0%,?,13µM*
CCN(CC)CC(=O)Nc1sc2c(c1C(=O)c1ccccc1OC)CCC2,7,4µM*,-1%,-10%,10µM*
O=C(Nc1ccc2ccccc2c1)c1ccc(Cl)cc1Cl,-13,7.9µM*,-1%,?,?
Cc1ccc(Cl)cc1N1CCN(C(=O)C2CCN(c3nnc(-n4cccc4)s3)CC2)CC1,-11,38%,0%,8.2µM*,11µM*
c1ccc(N/N=C(\Cc2ncc[nH]2)c2ccccc2)cc1,2,?,0%,-13%,-9%
Cc1cccc2[nH]c3c(N4CC=C(c5ccc(F)cc5)CC4)ncnc3c12,-16,-11%,-1%,12µM*,?
CC[C@@H](C)[C@@H](CO[C@@H](Cc1ccccc1)C(=O)N[C@@H](CCS(C)(=O)=O)C(=O)OC(C)C)NC[C@@H](N)CS,.,-1%,.,.,-2%
COc1ccccc1N1CCN(C(=O)CSc2nnc(C)n2C2CC2)CC1,.,.,0%,14%,.
CCn1c(=O)n(CC)c2cc(N3CCCC3)c(NC(=O)c3ccc(F)cc3)cc21,9,0%,0%,?,-2%
CC12CCC(=O)N1C(C(=O)N1CCN(c3ccc([N+](=O)[O-])cc3)CC1)CS2 (centres undefined),-7,.,0%,?,.
N=C(N)SCCc1ccc(OCc2ccc([N+](=O)[O-])cc2)cc1,.,-29%,.,.,-22%
CCCCCc1ccc(OCCOCCn2c[n+](C)c3ccccc32)c(CCCCC)c1,-26,?,0%,7.3µM*,16µM*
Cc1ccc(S(=O)(=O)N(C)C)cc1NC(=O)COC(=O)C1CCN(S(=O)(=O)c2cccs2)CC1,-10,.,0%,24%,.
COCCNC(=S)Nc1cc2oc3ccccc3c2cc1OC,0,5.6µM*,6%,?,7.1µM*
Cc1ccc2c(c1)sc1ncc(NC(=O)c3ccc(F)cc3)c(=O)n12,-5,-20%,0%,?,1%
COc1cccc(N=Nc2ccc3cccnc3c2O)c1,4,0.56µM*,3%,2.3µM*,0.89µM*
